Laboratory results published in ChEMBL document CHEMBL1157539, “Thousands of chemical starting points for antimalarial lead identification” (Nature, 2010).

Test system: HepG2
Experiment: GSK_TCMDC: Percent inhibition of human HepG2 cell line. Test compounds present at 10uM.
Format: functional

Row | Structure (SMILES) | Inhibition [%]
1 | CCNc1cc(C(=O)N[C@@H](Cc2ccco2)[C@H](O)CNC2CCCCC2)cc(N2CCCCS2(=O)=O)c1.Cl | 14
2 | COCCNCc1cccc(-c2cc3nccc(Nc4ccc(Oc5ccccc5)cc4)c3cc2Cl)c1 | 0
3 | CCCCCCCN(Cc1ccc(OC(C)(C)C(=O)OCC)cc1)C(=O)Nc1ccccc1OCC | 0
4 | O=C(CC1CCCCC1)NCC(NCCCNc1cc(=O)c2ccccc2[nH]1)c1cc(Br)cc(Br)c1 (stereo unspecified) | 8
5 | O=c1[nH]c2c(cc1CNC1CCCCC1)c(-c1ccc(F)cc1)nn2-c1ccccc1 | 8
6 | CC(C)C(C(=O)Nc1ccc2c(c1)OCO2)c1ccc(Cl)cc1 (stereo unspecified) | 25
7 | Cl.N=c1n(Cc2ccccc2)c2ccccc2n1CC(O)c1ccc(Cl)c(Cl)c1 (stereo unspecified) | 40
8 | COc1ccccc1C1CCN(C2CCC(NC(=O)/C=C/c3ccc(C(F)(F)F)cc3)CC2)CC1 (stereo unspecified) | 57
9 | Cc1ccc(N2C(N)=NC(N)=NC2(C)C)cc1Cl.Cl | 66
10 | CCc1ccc(N2C(=O)C3C(Cc4ccc(OC(C)(C)C)cc4)NC4(C(=O)N(Cc5ccccc5)c5ccc(F)cc54)C3C2=O)cc1 (stereo unspecified) | 9
11 | COc1c(CCNCCCCNCCc2cc(Cl)c3ccccc3c2OC)cc(Cl)c2ccccc12.CS(=O)(=O)O | 99
12 | CC(C)CNC(=O)c1cncc(-c2ccc(CN(C)C3CCN(C)CC3)cc2)c1.O=C(O)C(F)(F)F | 15
13 | NC1CCCN(Cc2cccc(-c3ccc(-c4nc5cc(F)ccc5[nH]4)cc3)c2)C1.O=C(O)C(F)(F)F (stereo unspecified) | 40
14 | CN(C)CCNc1ncnc2c1[nH]c1ccc(Cl)cc12 | 7
15 | N#CC(c1ccc(Br)cc1)c1ccc2c(C(F)(F)F)cc(C(F)(F)F)nc2n1 (stereo unspecified) | 75
16 | Cc1ccc(Nc2nc(N/N=C/c3cc4c(cc3Br)OCO4)nc(Nc3ccc([N+](=O)[O-])cc3)n2)cc1C | 23
17 | Fc1cccc(Cn2ncc3cc(Nc4ncnc5sc(C#Cc6ncc[nH]6)cc45)ccc32)c1 | 31
18 | COc1cccc(NC(=O)NC2CCN(c3ccnc(Nc4cc(OC)c(OC)c(OC)c4)n3)C2)c1 (stereo unspecified) | 8

Row | Structure (SMILES) | Inhibition [%]
19 | O=C(NC1CC1)c1ccc2cc(C(=O)N3Cc4ccccc4C(c4ccccc4)C3)ccc2c1 (stereo unspecified) | 0
20 | Nc1nc(N)c2c(CCc3ccc(Cl)c(Cl)c3)cccc2n1 | 51
21 | COc1ccccc1CCNc1ncc(F)c(N[C@@H](Cc2ccccc2)C(=O)NCCc2ccccc2)n1.O=C(O)C(F)(F)F | 7
22 | CS(=O)(=O)n1c(CN2CCN(c3ncc(C(F)(F)F)cc3Cl)CC2)nc2ccccc21 | 0
23 | Cc1ccc2nc(C)cc(N/N=C/c3cccc([N+](=O)[O-])c3)c2c1 | 0
24 | O=C(CCC1CCCC1)N(Cc1ccc(-c2ccc(CNCCc3ccccc3)cc2)cc1)C1CCCNC1.O=C(O)C(F)(F)F (stereo unspecified) | 99
25 | O=C(NCCCN1CCN(c2cccc(Cl)c2)CC1)c1ccc(-c2nc3cc(Cl)c(Cl)cc3[nH]2)c(F)c1 | 3
26 | Cc1cc(=NN=Cc2ccc(F)cc2)c2ccc(F)cc2[nH]1 | 0
27 | Cl.c1ccc(-c2ccc3c(Nc4ccc5[nH]ccc5c4)ccnc3c2)nc1 | 11
28 | COc1cccc(CNC[C@@H](O)[C@H](Cc2ccccc2)NC(=O)c2cc(NC(C)C)cc(N3CCCCS3(=O)=O)c2)c1.O=CO | 1
29 | CN1CCN(c2cccc(NC(=O)c3ccc(-c4ccc(C#N)cc4)cc3)c2)CC1 | 31
30 | Cc1ccc2c(c1)c(-c1ccccc1)c(-c1ccccc1)n2CC(O)CN1CCN(CC=Cc2ccccc2)CC1 (stereo unspecified) | 0
31 | CC1CN(c2cc(=O)n(Cc3ccc(NC(=O)Nc4ccc(-c5ccccc5)cc4)cc3)cn2)CC(C)N1.O=C(O)C(F)(F)F (stereo unspecified) | 0
32 | Cl.O=C(Nc1ccc(Cl)c(Cl)c1)Nc1ccc2nccc(N3CCNCC3)c2c1 | 18
33 | CC(=O)N[C@H](C(=O)Nc1ccc(-c2ccc(-c3nc4cc(C(F)(F)F)ccc4[nH]3)cc2)cc1)C(C)C | 24
34 | CCc1c[nH]c2c(N3CCCS3(=O)=O)cc(C(=O)N[C@@H](Cc3ccccc3)[C@H](O)CNC(C)(C)c3cccc(C(F)(F)F)c3)cc12.O=CO | 20
35 | CN1CCC(NCc2cccc(-c3cnc(NCc4ccccc4)nc3)c2)CC1.O=C(O)C(F)(F)F | 12
36 | Cc1cc(OCCCN2CCCCC2)ccc1NC(=O)COc1ccc(Cl)cc1C(=O)c1cc(Cl)cc(C#N)c1 | 28
